Assay results from PubChem BioAssay (NCATS).
Where “and” joins values, the source holds several entries; their conditions need not be identical. Identical values can stand only once. Records with an inconclusive call do not appear. Some compounds were tested as several samples or in several runs, with calls that do not always agree. Calls of active or inactive are those of the source. Unless noted, the call rests on the fitted dose curve; in most records, active means well fitted curve in the direction sought with a large enough effect; inconclusive means small, poorly fitted or top-dose-only effect, or another doubt; inactive means no such curve, though single readings can be large; an effect the other way counts as inactive or inconclusive.

What was measured:
Tov112D = experiment: Primary qHTS to identify gynecologic anti-cancer compounds using libraries of approved drugs and bioactive compounds (AID 1345084); conditions: Gynecologic cancer cell panel viability, ATPlite luminescence, 48 h; series mostly up to 57.5 µM; further: nearly all actives have a fitted effect of over 55% in size; further: potency means the concentration at half of the fitted maximal effect
Method in brief: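 ATP-based viability (ATPlite), 1,000 cells/well, 16 h pre-incubation, 48 h compound at 37 C, 5% CO2, 15 min RT before read.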

[1] = Drug repurposing screens with cells derived from glioblastoma tumor samples (AID 1345199); conditions: GBM patient neurospheres viability, ATP luminescence, 48 h; further: nearly all actives have a fitted effect of over 40% in size; further: potency means the concentration at half of the fitted maximal effect; on activity, negative = cell killing: on the % scale 0 is the no-effect control and ±100 the full control effect
Method in brief: (§1)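 Four patient lines of CD133+ GBM neurospheres were screened at several concentrations; hits were retested in those lines plus three slower-growing GBM lines, using 48-hour treatment and ATP-based viability.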

astro = experiment: as above; conditions: viability, ATP luminescence, 48 h; series mostly up to 45.9 µM
Method in brief: as §1

[2] = molecular target: Nuclear receptor subfamily 1 group I member 2 (Rattus norvegicus) (UniProt Q9R1A7); experiment: qHTS assay for small molecule activators of the rat pregnane X receptor (rPXR) signaling pathway (AID 651751; call rule not given here; further: 0% is about no effect); conditions: rPXR reporter cells, luciferase (One-Glo), 24 h
[3] = qHTS assay for small molecule activators of the human pregnane X receptor (PXR) signaling pathway (AID 720659; call rule not given here; further: 0% is about no effect)
[4] = qHTS assay to identify inhibitors of the type 1 interferon - major histocompatibility complex class I in skeletal muscle: Counter screen cell viability and HiBit confirmation (AID 1347412); conditions: iHSKM muscle cells + IFN-b, HiBiT or CellTiter-Glo, 24 h; Potency: HiBiT; Viability, at 45.9 µM (top of the series); further: on the % scale 0 is the no-effect control and ±100 the full control effect; nearly all actives have a fitted effect of over 60% in size
Method in brief: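 Human myoblast knock-in line, 4.0 ng/ml IFN-beta stimulation, 24 h compound treatment. Endpoints: HiBiT lytic luminescence (HLA-B level) and CellTiter Glo (ATP). Dosing 12 concentrations, 3-fold steps, 46 uM highest final.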

[5] = at 45.9 µM (top of the series), tumour line B
[6] = at 45.9 µM (top of the series), tumour line D
[7] = at 46.1 µM (top of the series), tumour line C
[8] = at 91.6 µM (top of the series), tumour line B
[9] = at 91.6 µM (top of the series), tumour line D
[10] = at 99.2 µM (top of the series), tumour line C
[11] = at 46 µM (top of the series), tumour line A

Sequence of Nuclear receptor subfamily 1 group I member 2 (Rattus norvegicus) (Q9R1A7 whole entry, looked up): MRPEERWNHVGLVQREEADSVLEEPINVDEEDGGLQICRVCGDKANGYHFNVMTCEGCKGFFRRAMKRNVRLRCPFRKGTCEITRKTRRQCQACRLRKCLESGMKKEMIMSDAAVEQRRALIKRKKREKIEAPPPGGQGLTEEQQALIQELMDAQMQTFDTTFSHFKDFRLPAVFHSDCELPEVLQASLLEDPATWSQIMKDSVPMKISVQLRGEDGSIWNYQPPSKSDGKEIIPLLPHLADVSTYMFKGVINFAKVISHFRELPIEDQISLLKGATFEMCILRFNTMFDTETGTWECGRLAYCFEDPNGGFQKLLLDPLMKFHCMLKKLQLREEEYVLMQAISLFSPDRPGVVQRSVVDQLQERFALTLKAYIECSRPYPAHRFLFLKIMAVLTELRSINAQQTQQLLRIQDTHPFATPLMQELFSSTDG

O=C(NN1CCCC1)NS(=O)(=O)c1ccc(Cl)cc1
inactive: Potency (Tov112D) | activity, negative = cell killing [1, 5] 1.6% | activity, negative = cell killing [1, 6] -25.9% | activity, negative = cell killing [1, 7] 2.27% | Potency (astro)

Nc1c(NC/C=C\COc2cc(CN3CCCCC3)ccn2)c(=O)c1=O
inactive: Potency (Tov112D) | activity, negative = cell killing [1, 5] -4.69% | activity, negative = cell killing [1, 6] -28.9% | activity, negative = cell killing [1, 7] 3.18% | Potency (astro)

CC1(C)S[C@@H]2[C@H](NC(=O)C(c3ccccc3)S(=O)(=O)O)C(=O)N2[C@H]1C(=O)O (stereo partly specified)
inactive: Potency (Tov112D) | activity, negative = cell killing [1, 5] -7.89% | activity, negative = cell killing [1, 6] -16.5% | activity, negative = cell killing [1, 7] 4.53% | Potency (astro)

COc1cc(C(=O)NC2CCCNC2)cc(OC)c1OC (stereo unspecified)
inactive: Potency (Tov112D) | activity, negative = cell killing [1, 5] -2.35% | activity, negative = cell killing [1, 6] -10.6% | activity, negative = cell killing [1, 7] 15.7% | Potency (astro)

CC(=O)N[C@@H](CCC(N)=O)C(=O)O
inactive: Potency (Tov112D) | activity, negative = cell killing [1, 5] -17.6% | activity, negative = cell killing [1, 6] -7.79% | activity, negative = cell killing [1, 7] -4.41% | Potency (astro)

O=C1[C@@H]2[C@H]3CC[C@H](C3)[C@@H]2C(=O)N1CCCCN1CCN(c2ncccn2)CC1
active: Potency ([1]; tumour line A) 12.6 µM
inactive: Potency (Tov112D) | activity, negative = cell killing [1, 5] -7.9% | activity, negative = cell killing [1, 7] -10.5% | Potency (astro)

CO[C@]1(NC(=O)CSC(F)F)C(=O)N2C(C(=O)O)=C(CSc3nnnn3CCO)CO[C@H]21
inactive: Potency (Tov112D) | activity, negative = cell killing [1, 5] 4.83% | activity, negative = cell killing [1, 6] -21.2% | activity, negative = cell killing [1, 7] -14% | Potency (astro)

CC(=O)O[C@@H]1C(=O)O[C@@H]2[C@H]1OC(=O)[C@@H]2OC(C)=O
inactive: Potency (Tov112D) | activity, negative = cell killing [1, 5] -13.4% | activity, negative = cell killing [1, 6] 5.03% | activity, negative = cell killing [1, 7] -4% | Potency (astro)

O=C(O)[C@@H](O)[C@H](O)[C@H](O)[C@@H](O)C(=O)O
inactive: Potency (Tov112D) | activity, negative = cell killing [1, 5] -15.2% | activity, negative = cell killing [1, 6] 6.93% | activity, negative = cell killing [1, 7] -6.4% | Potency (astro)

CC(C)C(C)(C)C(C)(C)C(C)(C)S
active: Potency ([1]; tumour line A) 28.2 µM
inactive: Potency (Tov112D) | activity, negative = cell killing [1, 8] -9.39% | activity, negative = cell killing [1, 9] -2.43% | activity, negative = cell killing [1, 10] -11.4% | Potency (astro) | max response [2] -1.2% and -1.45% | outcome [3]

C1=CC2C3C=CC(C3)C2C1 (stereo unspecified)
inactive: Potency (Tov112D) | activity, negative = cell killing ([1]; at 91.6 µM (top of the series), tumour line A) -19.8% | activity, negative = cell killing [1, 8] -14.6% | activity, negative = cell killing [1, 9] -19.1% | activity, negative = cell killing [1, 10] 15.3% | Potency (astro) | max response [2] 2.57% | outcome [3]

O=C(OCC1(COC(=O)c2cccnc2)CCCC(COC(=O)c2cccnc2)(COC(=O)c2cccnc2)C1O)c1cccnc1
inactive: Potency (Tov112D) | activity, negative = cell killing [1, 5] -11.6% | activity, negative = cell killing [1, 6] -18.7% | activity, negative = cell killing [1, 7] 2.18% | Potency (astro)

N#C/C(=C1/SC[C@@H](c2ccc(Cl)cc2Cl)S1)n1ccnc1
active: Potency ([1]; tumour line D) 11.2 µM

COC(=O)C1=C(C)NC(COC(N)=O)=C(C(=O)OC(C)C)C1c1cccc(Cl)c1Cl (stereo unspecified)
active: Potency ([1]; tumour line D) 12.6 µM

CCN(CC)CCOc1ccc(/C(=C(\Cl)c2ccccc2)c2ccccc2)cc1
inactive: Potency (Tov112D) | Potency [4]
active: Potency (astro) 17.8 µM

OCCOCCN1CCN(C(c2ccccc2)c2ccc(Cl)cc2)CC1 (stereo unspecified)
inactive: Potency (Tov112D) | Potency (astro) | max response [2] -2.98%

CO[C@@H]1[C@@H](OC)[C@H](C)[C@@](O)(CC(=O)O)O[C@H]1[C@H](C)[C@H]1O[C@@]2(CC[C@@](C)([C@H]3CC[C@@](C)([C@@H]4O[C@@H]([C@H]5O[C@](C)(O)[C@H](C)C[C@@H]5C)C[C@@H]4OC4C[C@H](OC)[C@@H](OC)[C@H](C)O4)O3)O2)C[C@H](O)[C@H]1C (stereo partly specified)
active: Potency (Tov112D) 11.2 µM | Potency (astro) 1.58 µM

Nc1c2ccccc2nc2ccccc12
inactive: activity, negative = cell killing [1, 7] -4.16%
active: Potency ([1]; tumour line A) 25.1 µM | Potency ([1]; tumour line B) 12.6 µM | Potency ([1]; tumour line D) 10 µM | Potency (astro) 10 µM

CCCCCCCCCCCCCCCC[n+]1ccccc1
inactive: outcome [3]
active: Potency (astro) 3.16 µM

OCc1c[nH]c2ccccc12
inactive: max response [2] 0.925% | outcome [3]

CC(C)(C)c1ccc(O)c(O)c1
inactive: Potency (astro) | max response [2] -0.177% and 2.15%

CN1C(=O)c2ccccc2C1=O
inactive: Potency (Tov112D) | Potency (astro) | max response [2] 0.847% | outcome [3]

O=C(Nc1ccc(Cl)cc1)Nc1ccc(Cl)c(Cl)c1
inactive: max response [2] -12.4% | outcome [3]

O=[N+]([O-])c1ccc(O)c2ncccc12
active: Potency (Tov112D) 28.2 µM | Potency (astro) 3.55 µM

NCC(=O)O
inactive: activity, negative = cell killing [1, 5] 10.4% | activity, negative = cell killing [1, 6] 4.74% | activity, negative = cell killing [1, 11] 1.41% | activity, negative = cell killing [1, 7] -6.24% | Potency (astro)

CCCCCCCCCCCCCCCC[N+](C)(C)Cc1ccccc1
active: Potency (astro) 12.6 µM

NC(N)=NCCCCN=C(N)N
inactive: activity, negative = cell killing [1, 5] -8.5% | activity, negative = cell killing [1, 6] -4.71% | activity, negative = cell killing [1, 11] -10% | activity, negative = cell killing [1, 7] -21.5% | Potency (astro)

CC(=O)N(CC(O)CO)c1c(I)c(C(=O)NCCO)c(I)c(C(=O)NCC(O)CO)c1I (stereo unspecified)
inactive: Potency (Tov112D) | Potency (astro)

CC(=O)Nc1ccn(C2COC(COC(=O)c3ccccc3)O2)c(=O)n1 (stereo unspecified)
inactive: activity, negative = cell killing [1, 5] -21.5% | activity, negative = cell killing [1, 7] -14.9%

CC[N+](CC)(CC)CCOC(=O)C(C1CCCC1)C1CCCC1
inactive: Potency (Tov112D) | Potency (astro)

CCOC(=O)[C@H](CCc1ccccc1)N[C@@H](C)C(=O)N(CC(=O)O)C1Cc2ccccc2C1
inactive: Potency (Tov112D) | Potency (astro)

O=C1Nc2ccccc2C1(c1ccc(O)cc1)c1ccc(O)cc1
inactive: Potency [4]

CCCCCCCCCCCCCCCCCCNC(=O)OC1CCN(C(=O)OC[C@H](COC(=O)N(Cc2cccc[n+]2CC)C(=O)c2ccccc2OC)OC)CC1
active: Potency (astro) 10 µM
